Bioassay records (PubChem BioAssay)
PI4K2A inh – inhibitors of human PI4K2A; purified PI4K2A, ADP-Glo luminescence, 1 h; hits give low values; activity change, negative = inhibition, % at 76.9 µM; 420,000 tested, 0.13% active; AID 1346378; in the data active means activity change below about -50%; inconclusive means mostly about -30% to -49%;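 further: -100% = wells without enzyme as full effect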
Target sequence (Q9BTU6 whole entry, looked up): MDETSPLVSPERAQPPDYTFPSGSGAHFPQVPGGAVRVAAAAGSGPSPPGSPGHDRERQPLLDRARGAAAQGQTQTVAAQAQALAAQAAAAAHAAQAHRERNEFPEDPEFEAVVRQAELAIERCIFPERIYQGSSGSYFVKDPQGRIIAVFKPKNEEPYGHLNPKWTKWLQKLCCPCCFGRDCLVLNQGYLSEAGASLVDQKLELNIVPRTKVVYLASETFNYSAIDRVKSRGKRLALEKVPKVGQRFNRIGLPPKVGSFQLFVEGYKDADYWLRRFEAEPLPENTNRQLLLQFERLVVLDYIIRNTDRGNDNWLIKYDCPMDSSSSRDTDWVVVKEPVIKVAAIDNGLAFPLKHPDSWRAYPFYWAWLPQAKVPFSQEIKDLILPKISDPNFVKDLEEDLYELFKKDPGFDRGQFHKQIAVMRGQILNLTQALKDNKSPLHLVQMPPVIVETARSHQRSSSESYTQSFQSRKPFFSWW
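ADP-Glo luminescence measured ADP generated by PI4K2A enzyme (4 ug/mL before mixing) with 1.2 mM PI substrate (pre-mix) and 300 microM ATP (pre-mix). Tris pH7.5 buffer with MgCl2, Triton X-100; 1 h reaction at ambient temperature.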
Six1-Eya2 inh – blocks human Six1 binding to Eya2; activity change, % (no concentration beside the values); AID 651725; 360,000 tested, 0.56% active; Q15475+O00167; AlphaScreen GST-Six1/His-Eya2 binding, biochemical; hits give low values
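GST-Six1 + His-Eya2 (5X stock: 250/500 nM); Tris pH 8.0, 300 mM NaCl, 0.05% BSA, 0.02% Tween 20; GSH donor/Ni acceptor beads; 1 h 37 °C dark; AlphaScreen readout.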
CtBP-E1A inh – CtBP/E1A binding inhibition | activity change, % (concentration not given with the values) | 340,000 tested, 0.49% active | AlphaScreen GST-E1A/His-CtBP binding, 1536-well; hits give low values
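GST-E1A and His-tagged CtBP (125 nM each as 5X stock) were preincubated with pin-transferred compound for 2 h at 37 °C in the dark, then glutathione donor and nickel acceptor beads were added for 1 h before AlphaScreen reading.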
PI5P4Ka inh – PI5P4K alpha (human) kinase inhibition | P48426 | PI5P4Kalpha enzyme, ADP-Glo luminescence, 60 min; hits give low values | max response, % | 330,000 tested, 1.2% active | AID 652105; active means max response of -50% or lower; inconclusive means between -30% and -50%; inactive means -30% or higher; further: value at the top dose of about 77 µM
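Single end-point luminescence (ADP-Glo) quantified ADP from PI5P4Kalpha turnover; ATP 5 microM final, 1 h at RT, 0.1% CHAPS and 0.28 mM EGTA in HEPES pH 7.4.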
Akt phos inh – inhibitors of Akt phosphorylation; Neuro2A IGF-stimulated pAkt S473 HTRF, 20 min; hits give low values; activity change, % for hits at 50 µM; 360,000 tested, 0.32% active; in the data active means activity change below about -80%; inconclusive means mostly about -51% to -80%
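Neuro2A cells in DMEM with 0.5% FBS, overnight at 37 deg C, given compound at single 50 µM final, then IGF (6 nM final) for 20 min at 37 deg C. Lysed; phospho-Akt Ser473 by HTRF after 24 h, 665/615 ratio.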
Numbers without * were called inactive. A selection: hits, their analogues and other compounds. The true share with any hit is near 1.8%. Unless noted, no stated cut-off is given here; in the data, active means activity change below about -65%; inconclusive means mostly about -30% to -63%; inactive means weaker than that. Unless noted, on the % scale 0 is the no-effect control and ±100 the full control effect.

Screening Cc1cc(C(=O)N/N=C/c2cc(Br)cc([N+](=O)[O-])c2O)c2ccccc2n1 returned PI4K2A inh 1.5, Six1-Eya2 inh -87.3*, CtBP-E1A inh -93.5*, PI5P4Ka inh inconclusive and Akt phos inh inactive.
Screening CCCCS/C(N)=N/N=C/c1ccccc1O returned PI4K2A inh 4.9, Six1-Eya2 inh -3.5, CtBP-E1A inh -5.9, PI5P4Ka inh 10.8 and Akt phos inh -111.2%*.
For O=C(O)CC(C(=O)O)N1C(=O)/C(=C/C=C/c2ccco2)SC1=S (configuration not stated) the results were PI4K2A inh inconclusive, Six1-Eya2 inh inconclusive, CtBP-E1A inh -12.8, PI5P4Ka inh -54.7* and Akt phos inh inactive.
Cc1ccc(NC(=O)CN2C(=O)S/C(=C/c3ccc(-c4cccc(C(=O)O)c4)o3)C2=O)cc1 was read as PI4K2A inh -2.5, Six1-Eya2 inh 6.4, CtBP-E1A inh 2.6, PI5P4Ka inh inconclusive and Akt phos inh inactive.
CN(C)c1c([N+](=O)[O-])cc(N2C(=O)C=CC2=O)cc1[N+](=O)[O-] was read as PI4K2A inh -6.6, Six1-Eya2 inh -8.3, CtBP-E1A inh 2.0, PI5P4Ka inh -86.1* and Akt phos inh inactive.
Screening O=C(CNC(=S)N(Cc1ccc(F)cc1)C1CCCCC1)NCC1CCCO1 (configuration not stated) returned PI4K2A inh -5.3, Six1-Eya2 inh -3.1, CtBP-E1A inh -1.0, PI5P4Ka inh 1.7 and Akt phos inh inactive.
For Nc1ncnc2nc(SCc3ccccc3)[nH]c12 the results were PI4K2A inh -10.8, Six1-Eya2 inh 0.9, CtBP-E1A inh -2.7, PI5P4Ka inh 4.1 and Akt phos inh -113.0%*.
`Oc1ccc2ccccc2c1C=Nc1ccc(Cl)cn1` gave PI4K2A inh -2.2, Six1-Eya2 inh -7.3, CtBP-E1A inh 4.3, PI5P4Ka inh -10.6 and Akt phos inh inactive.
Screening CCc1ccc(Nc2n[n+](-c3ccccc3)c(-c3ccc(N(CC)CC)cc3)s2)cc1 returned PI4K2A inh -3.1, Six1-Eya2 inh -17.3, CtBP-E1A inh -13.4, PI5P4Ka inh -58.8* and Akt phos inh inactive.
`CSc1cccc(NC(=S)N(Cc2ccc(C)cc2)Cc2ccccn2)c1` gave PI4K2A inh 6.7, Six1-Eya2 inh 9.3, CtBP-E1A inh 0.5, PI5P4Ka inh 0.0 and Akt phos inh inactive.
`O=S(=O)(Nc1ccccc1N1CCOCC1)c1cccs1` gave PI4K2A inh -2.6, Six1-Eya2 inh 2.6, CtBP-E1A inh 1.3, PI5P4Ka inh -4.3 and Akt phos inh inactive.
COc1cc(/C=N/NC(=O)CCN2CCN(Cc3ccccc3)CC2)cc(OC)c1OC was read as PI4K2A inh 4.4, Six1-Eya2 inh -10.4, CtBP-E1A inh -3.6, PI5P4Ka inh 0.1 and Akt phos inh inactive.
`Cc1nn(-c2ccc(Cl)cc2)c(Cl)c1/C=N/NC(=O)c1ccc(NS(=O)(=O)c2cccs2)cc1` gave PI4K2A inh -3.1, Six1-Eya2 inh -10.1, CtBP-E1A inh -14.8, PI5P4Ka inh -65.9* and Akt phos inh inactive.
Screening CCCCC(=O)NCCNc1nc2c(c(=O)n(C)c(=O)n2C)n1Cc1ccc(F)cc1 returned PI4K2A inh -7.3, Six1-Eya2 inh 9.3, CtBP-E1A inh 25.6, PI5P4Ka inh -5.0 and Akt phos inh inactive.
`CC1=NN2C(=N)/C(=C\c3cc(C)n(-c4ccccc4)c3C)C(=O)N=C2S1` gave PI4K2A inh -0.3, Six1-Eya2 inh -1.2, CtBP-E1A inh 4.8, PI5P4Ka inh -3.7 and Akt phos inh inactive.
For CCC(NC(=O)Nc1ccc(O)cc1)(C(F)(F)F)C(F)(F)F the results were PI4K2A inh -51.8*, Six1-Eya2 inh -6.8, CtBP-E1A inh -3.8, PI5P4Ka inh -2.1 and Akt phos inh inactive.
`COc1ccc(S(=O)(=O)N2CCCCC2)cc1NC(=O)C1COc2ccccc2O1` (configuration not stated) gave PI4K2A inh 0.4, Six1-Eya2 inh -10.5, CtBP-E1A inh 3.8, PI5P4Ka inh 7.9 and Akt phos inh inactive.
COc1cc(/C=N/N(C)c2ccccc2)ccc1O was read as PI4K2A inh -3.6, Six1-Eya2 inh inconclusive, CtBP-E1A inh inconclusive, PI5P4Ka inh 0.5 and Akt phos inh inactive.
Nc1c(/C=C2/C=CC(=O)C(O)=C2)c(=O)nc2sc(CC(=O)N3CCOCC3)nn12 was read as PI4K2A inh -6.5, Six1-Eya2 inh inconclusive, CtBP-E1A inh -20.8, PI5P4Ka inh inconclusive and Akt phos inh inactive.
